According to the supplement of paper PMC12632987:
Over roughly 1,800 sequences, “median log2 fold change of GCK-ALFA target abundance (FLAG IP / Myc IP barcode read proportion)” has its median near 0.14; the lowest 2% begin near -0.84. This is one part of a sample in which the lowest values are shown more often than they occur.

T1: TRAF2, Q12933
T1 chain: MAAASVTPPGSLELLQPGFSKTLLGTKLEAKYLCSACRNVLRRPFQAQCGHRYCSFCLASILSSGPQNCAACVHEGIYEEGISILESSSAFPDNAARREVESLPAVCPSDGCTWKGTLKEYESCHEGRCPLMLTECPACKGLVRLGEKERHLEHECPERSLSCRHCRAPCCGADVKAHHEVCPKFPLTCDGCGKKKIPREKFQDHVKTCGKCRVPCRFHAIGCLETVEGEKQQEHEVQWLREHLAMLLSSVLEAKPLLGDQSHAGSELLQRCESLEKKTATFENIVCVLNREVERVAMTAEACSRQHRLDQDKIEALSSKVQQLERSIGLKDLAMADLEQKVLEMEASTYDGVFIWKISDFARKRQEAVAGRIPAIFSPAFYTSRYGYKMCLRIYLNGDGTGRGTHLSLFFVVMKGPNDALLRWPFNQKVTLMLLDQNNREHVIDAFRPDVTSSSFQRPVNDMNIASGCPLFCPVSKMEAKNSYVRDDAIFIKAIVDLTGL

B1: traf2_out_11_169_862 (protein)
chain: KEEEFNRKLIDFALEVEDEAKKKLKEFALKLAKEAGLDVAEVEAIFEKHKNSSLSAIASALIEYFRSKGKEEEAEKILKKHDELKEEINKKVSEKIKELK
B2: traf2_out_16_177_1458 (protein)
chain: ELDRVMDRLVILSLIRRAALEIVRSNSPEAERYLAEARAEAEAAGDEEGLARIARIEELAAQNTPEARAELRALAAEAQREAQRLANEAERLIRERAAAE
B3: traf2_out_20_38_2035 (protein)
chain: SEEEEEEEKLEEIIEVANEAYDEYMAWIAERKAAGKTVEEIAEEAKEEVKELLSKVGLEEEAEILIEDIDRALSSPDAERLIARTLARAVALVKQKELNK
B4: traf2_out_20_38_2034 (protein)
chain: SMEEEEEEKLEEIIEVANEALDKYEAEIAKWKAEGKTVEEIAEEAKKKVKELLSKVGLEEEAKILIEEIDLALSSPDAERLIARTLARAEALVKQKELNE
B5: traf2_out_1_71_1752 (protein)
chain: SPEAEKAEKALEDMAKSIAEGMKTEEALERYLEAFRNHIKRVKALAKANKDDEAVKAGSIADLNLEAELLEKIAKYVDEESKKKLEELAKEAKKAAEEIK
B6: traf2_out_13_95_1034 (protein)
chain: SRELAEKIMEIADEAEEKILKLLEEKSKELADDPEMVKVLEEARRLALTRGVNEAIHLLREASERFPEYKEELDKLIEEIEKIREEAGKKVAELIKEEEE
B7: traf2_out_20_38_2036 (protein)
chain: SMEEEEEEKLEEIIRVANEAYDAYEAEIAALKAAGKTVEEIAAIAKERVRELLSKVGLEEEAEILVEDIDLALSSPEAERLIARILARAEAKVKQKELNE
B8: traf2_out_20_38_2022 (protein)
chain: SEEEEEKKKLEELVKVANEAYDEYTARFAEWKAAGKTVEEIAEEVKERIRELLTAAGLEEEAEILIEEVDLALKSPEAERLLVRTLARAVALVHQKELQK
B9: traf2_out_13_95_1078 (protein)
chain: SAEANKKIMEIADEMLEKSLKILKELSKKVADNPEMKAAVEEAIHLAETQGINAAIHLLEKLSEANPEYKELLDEAIKKLKEIKEEAGKKVAEILKEEKE
B10: traf2_out_11_155_677 (protein)
chain: EKKREINNALVDEMAAIDDATRAALDAIVDAAAAAHPEHAAALRAARDATRPYPGSSRGRALAALFRELGLEDYAAQVEALLAAAQKEKNAALKAHEAKL
B11: traf2_out_20_3_2096 (protein)
chain: EELKKELEKALEEAEKLIKEAIKLADEETAKKLKELLKKLKEAKELPLDDQLVELSEVRRELLELAEKAKKEGKEELAKILEEAADKINRAMNLAYKIIE
B12: traf2_out_17_178_1700 (protein)
chain: SKEEIRKKISELTDELIDHADRYGTALLARLRAEGVLSPEELAALDAALASGSNRTLLATAEELIPRSAASPETRALLAEWRAETREIAKKIAEAYEKYE
B13: traf2_out_18_167_1855 (protein)
chain: EEELKKKLEEATDELVKLSEVKRLARTALQLLETDPAAFPAAKAALIAALRAHGELAHLADRLEAAPPEEQPAVLEEIVEEAQRLANEKYKEIEELRKKL
B14: traf2_out_5_63_2338 (protein)
chain: SEREELTALAREADRAVRAILEALKAGKREEARKLVEEVAKDPELLRTAIGIARAELKYYSLQPEKKEEEKIAKELLKLLEEAAKRREEEERREREEALA
B15: traf2_out_17_178_1715 (protein)
chain: TKEAARAEISAATDEMIDLAEAAAARLLAIAEAEGSLSPEELAELRRARRLGSARTTRALMRRAIPRSPSAAEVQALLDDFEKRYAELSKKIAEALKKYE
B16: traf2_out_15_180_1332 (protein)
chain: MTEEELEKRIELVAEVADEADERVREELAAAGVTSPEHLALARSGVRAVITHVFAGWEEEAEEVEEIVAARLPEELRPLFRRLVEEARRRAEEALERLKK
B17: traf2_out_6_3_2529 (protein)
chain: SEEKLREDARTILENMGITTAEQLLRLVKAEVNAVKQLVSRPDVDRADLAGARSVLALTRAMVEVAAETLPSLTPEQAEEALALIDETEKLVEKREKELE
B18: traf2_out_6_3_2518 (protein)
chain: MEESIRRDAAKVLENMGITTAEQLLRLVKANVNAVKKLVSRKDVDRADLAGAESVLNLTRAMVEVAAETLPDLTEEQKAEMLALIEEARELVEKKRKELE
B19: traf2_out_6_3_2519 (protein)
chain: MEESLREDARTVLKNMGITTAEQLLRLVKAEVNAVKKLVSRKDVDRADLAGAESVLALTRAMVEVAAEELPDLTEEQKAEMLELIEEAEKLVEEKRKELE

Target: T1, TRAF2, Q12933
Assay: median log2 fold change of GCK-ALFA target abundance (FLAG IP / Myc IP barcode read proportion) (log2 ratio); each designed protein is fused to an ALFA-tag nanobody in HEK293 cells to bring the named protein to FLAG-tagged glucokinase (GCK); Myc marks an untargeted standard; higher = target protein stabilised (more abundant)
Details: target protein: 3xFLAG-MCP-GCK-ALFA reporter; HEK293 landing pad (RPLP)
Method in brief: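 HEK293 landing-pad cells received a recombined binder library fused to the ALFA nanobody and were induced with 2 μg mL^−1 doxycycline, then transfected with a plasmid encoding a FLAG-tagged target and a Myc-tagged standard. Lysates were collected after 48 h for anti-FLAG and anti-Myc immunoprecipitation, and the circular RNA barcodes were reverse transcribed, amplified and sequenced. Target abundance for each binder is the median log2 ratio of FLAG to Myc barcode read proportions. Barcodes had to reach a proportion of at least 10^−7 in both replicates, each binder needed at least 3 barcodes per replicate, a pseudocount of 10^−6 was applied, and the two replicates were pooled.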

Binder	median log2 fold change
B1	0.0801
B2	-0.327
B3	-1.16
B4	-0.126
B5	-0.948
B6	-0.375
B7	-1.27
B8	-0.885
B9	0.00315
B10	-0.00384
B11	0.177
B12	0.0128
B13	0.405
B14	0.165
B15	-0.171
B16	-0.0893
B17	-0.16
B18	-0.905
B19	-0.45
